Laboratory results published in PubChem BioAssay (NCI).
Compounds without any hit were thinned out: in the full panel of roughly 79,000, 15% have a hit. Unmarked numbers belong to inactive results. Active and inactive are the calls of the source. No stated cut-off is given here; in the data, active means growth inhibition above about 70%; inactive means the rest.

Key:
[1] = NCI Yeast Anticancer Drug Screen. Data for the rad50 strain (AID 155);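 further: 0% = growth of vehicle-only cultures of the same strain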; conditions: S. cerevisiae rad50 strain growth inhibition, hits give high values
Procedure, shortened: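 Compounds were tested on a yeast strain with an engineered DNA damage repair alteration; the reported value is growth inhibition normalised to vehicle treatment.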

[2] = NCI Yeast Anticancer Drug Screen. Data for the mec2-1 strain (AID 157); conditions: S. cerevisiae mec2-1 strain, hits give high values
Procedure, shortened: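 Vehicle-treated cultures served as reference for growth inhibition of compound-exposed mec2-1 yeast.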

[3] = NCI Yeast Anticancer Drug Screen. Data for the sgs1 mgt1 strain (AID 161);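 further: 0% = growth of cultures given vehicle only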; conditions: S. cerevisiae sgs1 mgt1 strain, hits give high values
Procedure, shortened: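 Mutant yeast exposed to compound; growth scored against vehicle-only wells.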

[4] = NCI Yeast Anticancer Drug Screen. Data for the cln2 rad14 strain (AID 165);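 further: 0% = growth equal to vehicle treated cultures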; conditions: S. cerevisiae cln2 rad14 strain, hits give high values
Procedure, shortened: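 Each compound was tested on cln2 rad14 yeast. Inhibition of growth was calculated against vehicle-exposed controls.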

[5] = NCI Yeast Anticancer Drug Screen. Data for the bub3 strain (AID 167); conditions: S. cerevisiae bub3 mutant strain, hits give high values
Procedure, shortened: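 Growth of a checkpoint-deficient yeast mutant is measured after compound exposure. Values represent inhibition relative to vehicle.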

[6] = NCI Yeast Anticancer Drug Screen. Data for the mlh1 rad18 strain (AID 175); conditions: S. cerevisiae mlh1 rad18 strain growth inhibition, hits give high values
Procedure, shortened: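 Vehicle-treated cultures served as the reference for growth inhibition in a yeast strain carrying DNA damage repair alterations exposed to each compound.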

[7] = at 5.0 µM (retest, dose inferred, filed as 0.5)
[8] = at 50.0 µM (retest, dose inferred, filed as 5.0)

SMILES | growth inhibition [1, 7] | growth inhibition [1, 8] | growth inhibition ([1]; at 50.0 µM) | growth inhibition [2, 7] | growth inhibition [2, 8] | growth inhibition ([2]; at 50.0 µM) | growth inhibition [3, 7] | growth inhibition [3, 8] | growth inhibition ([3]; at 50.0 µM) | growth inhibition [4, 7] | growth inhibition [4, 8] | growth inhibition ([4]; at 50.0 µM) | growth inhibition [5, 7] | growth inhibition [5, 8] | growth inhibition ([5]; at 50.0 µM) | growth inhibition [6, 7] | growth inhibition [6, 8] | growth inhibition ([6]; at 50.0 µM)
Nc1ccccc1C(=O)c1ccccc1 | 4% | 8% | 76.2% (active) | 1% | 4% | 11% | 1% | 10% | 38.1% | 4% | 1% | 3.25% | 0% | -3% | 47.2% | 4% | 5% | 75.7% (active)
CCCCCCCC(=O)[O][Hg][c]1ccccc1 | 99% (active) | 99% (active) | 99.5% (active) | 100% (active) | 100% (active) | 99.8% (active) | 100% (active) | 100% (active) | 99.7% (active) | 99% (active) | 99% (active) | 99.5% (active) | 100% (active) | 99% (active) | 99.8% (active) | 100% (active) | 100% (active) | 99.7% (active)
O=[N+]([O-])/C=C/c1c(Cl)cccc1Cl | 99% (active) | 99% (active) | 99.2% (active) | 100% (active) | 100% (active) | 99.2% (active) | 99% (active) | 99% (active) | 99.3% (active) | 99% (active) | 99% (active) | 98% (active) | 100% (active) | 99% (active) | 99.3% (active) | 99% (active) | 99% (active) | 99.2% (active)
C/C(=C\c1ccccc1)[N+](=O)[O-] | 96% (active) | 99% (active) | 98.7% (active) | 26% | 100% (active) | 93.2% (active) | 26% | 98% (active) | 92.4% (active) | 11% | 97% (active) | 46.9% | 12% | 99% (active) | 94.2% (active) | 35% | 99% (active) | 99.3% (active)
Cc1ccc([NH-])cc1C.Cc1ccc([NH-])cc1C.[Cl][Pt+2][Cl] | 4% | 21% | 34.2% | -1% | 9% | 19.8% | 5% | 58% | 62.5% | -8% | 12% | -32.4% | -8% | 4% | 10.8% | 6% | 49% | 81.5% (active)
C#CC[As+](c1ccccc1)(c1ccccc1)c1ccccc1 | 31% | 98% (active) | 88.4% (active) | 29% | 99% (active) | 91.8% (active) | 45% | 100% (active) | 92.5% (active) | 37% | 95% (active) | 88.8% (active) | 34% | 99% (active) | 91.2% (active) | 45% | 98% (active) | 88.9% (active)
CCOP(=O)(OCC)/C(C#N)=C/c1cccc(F)c1 | -9% | 45% | 73.8% (active) | -11% | 23% | 59.3% | -2% | 36% | 64.8% | 17% | 33% | 25.4% | -12% | 56% | 51.1% | -1% | 69% | 68.9%
COc1cc(C2c3cc4c(cc3[C@@H](Nc3ccc([N+](=O)[O-])cc3)C3COC(=O)[C@H]23)OCO4)cc(OC)c1O (stereo not given in full) | 96% (active) | 96% (active) | 84.4% (active) | 97% (active) | 97% (active) | 91% (active) | 49% | 98% (active) | 87.7% (active) | 22% | 97% (active) | 86.6% (active) | 54% | 98% (active) | 87.2% (active) | 95% (active) | 96% (active) | 88.5% (active)
CC(=O)C(CN1CCOCC1)C(c1ccccc1)c1c(O)c2ccccc2oc1=O (stereo not given) | 7% | 73% (active) | -1.6% | 5% | 75% (active) | -12.3% | 3% | 80% (active) | 9.4% | 5% | 79% (active) | 0.25% | 22% | 83% (active) | 21.9% | 6% | 81% (active) | -13.5%
CC(C)C1(NC(=O)C2CC3c4cccc5[nH]cc(c45)CC3N(C)C2)OC2(O)C3CCCN3C(=O)C(Cc3ccccc3)N2C1=O (stereo not given) | -26% | 94% (active) | 86.2% (active) | -2% | 96% (active) | 90.8% (active) | -10% | 92% (active) | 86.7% (active) | 1% | 96% (active) | 84.3% (active) | 30% | 96% (active) | 86.3% (active) | 4% | 97% (active) | 83.4% (active)
